Active and inactive are the calls of the source. Unless noted, how the calls were made is not given here.
Columns and labels:
[1] = compounds altering viability of human ES cells (AID 493140); settings: human embryonic stem cell survival screen; stronger effect = higher value;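 further: cells exposed to compounds for four days before counting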
[2] = viability loss with induced miR-34 in A549 – imaging, A549 dox-inducible miR-34, nuclei and caspase counts, primary screen (AID 1347080;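 active means compounds whose cell count with miR-34 switched on is under 0.7 times the count with it off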); settings: A549 miR-34 inducible, Hoechst nuclei count, 48 h
[3] = chitosan synthesis blockers in C. neoformans – flow cytometry, Cibacron Brilliant Red staining (AID 1347148); settings: Cryptococcus neoformans chitosan, stronger effect = lower value; at 10 µM unless noted;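 further: compound exposure lasted three days at 37 degrees C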
[4] = blockers of cellular phospholipid synthesis – cell-based, LOPAC library, screen 4, primary screen (AID 1347384); settings: animal cells, phospholipid biosynthesis inhibition screen; at 10 µM
[5] = galactose survival enhancers in mitochondrial complex I cybrids – cell-based, galactose medium, ATP luminescence, primary screen (AID 1645843;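 active means z-score of at least 1.8 in each of two replicates, scored against plate mean and spread of sample wells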;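 further: positive z means more ATP and so rescue of galactose-driven cybrid death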); settings: complex I mutant cybrid cells, 72 h, stronger effect = higher value
[6] = compounds altering circadian rhythm period length – cell-based, LOPAC library, luminescence reporter (AID 2774); settings: circadian reporter cells, at 7 µM, actives lie on both sides;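 further: values are relative to mean of DMSO wells on each plate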
[7] = test system: Hepatitis C virus NS3 helicase; experiment: blockers of NS3h binding to ssDNA – biochemical, fluorescence polarization, LOPAC1280 library, primary screen (AID 687035; in the data active means inhibition above about 37%); settings: Purified HCV NS3 helicase, Cy5-dT15 ssDNA binding fluorescence polarization; stronger effect = higher value; concentration not given here
[8] = compounds altering Cy5-DNA-NS3h complex signal – biochemical, LOPAC1280, artefact control for HCV NS3 helicase inhibitor project (AID 687037); settings: Cy5-DNA-NS3h complex fluorescence interference counterscreen
[9] = measured here: relative caspase fold change +Dox/-Dox
[10] = measured here: total cells with miR-34 induction, stronger effect = lower value
[11] = measured here: total cells without miR-34 induction

CCCCC[C@@H](/C=C/C=C\C/C=C\C/C=C\CCCC(=O)O)OO
survival [1]: 120 (inactive) | fold change ([2]; stronger effect = lower value): 0.973 (inactive) | fold change [2, 9]: 0.92 | cell count [2, 10]: 5790 | cell count [2, 11]: 5950 | fold fluorescence [3]: 5.13 [at 1 µM] (inactive)

CN1CCC[C@@H]1Cc1c[nH]c2ccc(Nc3ncccc3[N+](=O)[O-])cc12
fold change ([2]; stronger effect = lower value): 1.01 (inactive) | fold change [2, 9]: 1.84 | cell count [2, 10]: 7590 | cell count [2, 11]: 7510 | outcome [4]: inactive | z-score [5]: -0.89 (inactive)

C[C@]12Cc3cn4c(nc3C=C1CCC1C2CC[C@@]2(C)[C@H]1CC[C@@]2(O)C#N)nc1ccccc14 (stereo not given in full)
period change [6]: 0.285 h (inactive) | inhibition [7]: 0% (inactive) | fluorescence ratio (interference) [8]: 1 (inactive) | fold change ([2]; stronger effect = lower value): 1.02 (inactive) | fold change [2, 9]: 0.934 | cell count [2, 10]: 1380 | cell count [2, 11]: 1350 | outcome [4]: inactive | z-score [5]: -0.25 (inactive)

N[C@@]1(C(=O)O)CC[C@@H](C(=O)O)C1
period change [6]: -0.105 h (inactive) | inhibition [7]: -5% (inactive) | fluorescence ratio (interference) [8]: 1 (inactive) | fold change ([2]; stronger effect = lower value): 1.04 (inactive) | fold change [2, 9]: 2.1 | cell count [2, 10]: 10500 | cell count [2, 11]: 10000 | outcome [4]: inactive | z-score [5]: 0.225 (inactive)

CC(C)(C)OC(=O)NC1[C@H]2CNC[C@@H]12 (stereo not given in full)
fold change ([2]; stronger effect = lower value): 1.05 (inactive) | fold change [2, 9]: 1.39 | cell count [2, 10]: 11400 | cell count [2, 11]: 10800 | outcome [4]: inactive | z-score [5]: 0.37 (inactive)

O=C(NC1CN2CCC1CC2)c1cc2ccoc2cn1 (stereo not given)
fold change ([2]; stronger effect = lower value): 0.991 (inactive) | fold change [2, 9]: 1.41 | cell count [2, 10]: 10200 | cell count [2, 11]: 10300 | outcome [4]: inactive | z-score [5]: 0.38 (inactive)

c1ccc2cc(CC3=NCCN3)ccc2c1
period change [6]: 0.04 h (inactive) | inhibition [7]: -3% (inactive) | fluorescence ratio (interference) [8]: 1 (inactive) | fold change ([2]; stronger effect = lower value): 1.06 (inactive) | fold change [2, 9]: 1.69 | cell count [2, 10]: 11100 | cell count [2, 11]: 10500 | outcome [4]: inactive | z-score [5]: 0.28 (inactive)

CO[C@@H]1C[C@@H](C[C@H]2CC[C@H](C)[C@H]([C@@H](C)C(=O)O)O2)O[C@]2(O[C@](C)([C@H]3CC[C@@](C)([C@@H]4O[C@@H]([C@H]5O[C@@](O)(CO)[C@H](C)C[C@@H]5C)C[C@@H]4C)O3)C[C@H]2C)[C@@H]1C
fold change ([2]; stronger effect = lower value): 0.993 (inactive) | fold change [2, 9]: 1.75 | cell count [2, 10]: 1790 | cell count [2, 11]: 1800 | fold fluorescence [3]: 5.68 [at 69 µM] (inactive)

C[C@@H]1O[C@H](C[N+](C)(C)C)C[C@H]1O
period change [6]: -0.03 h (inactive) | inhibition [7]: -2% (inactive) | fluorescence ratio (interference) [8]: 1 (inactive) | fold change ([2]; stronger effect = lower value): 1.05 (inactive) | fold change [2, 9]: 1.87 | cell count [2, 10]: 10900 | cell count [2, 11]: 10400 | outcome [4]: inactive | z-score [5]: 0.675 (inactive)
